# Compound activity (PubChem BioAssay)
# CCT chaperon mod: cytosolic chaperonin activity modulation. activity change, % (test concentration not listed), hits read low. purified chaperonin ATPase assay, HTRF ADP detection, 30 min. 360,000 compounds, 0.3% hits; in the data active = activity change below about -30%
#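 Enzyme 40 or 20 nM (batch-dependent) in Tris pH 7.4/KCl/MgCl2/DTT; cpd 76 uM single point; ATP 10 uM; 30 min 37 °C; Transcreener ADP HTRF detection, 30 min RT; ratio 665/615.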
# Sfp inh: blocks B. subtilis Sfp PPTase activity | Biochemical Sfp PPTase activity, qHTS | Potency, µM, for the others: largest response in the series, negative = inhibition, hits mostly inhibitors | 310,000 compounds, 3.5% hits | AID 1490;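 note: the enzyme is Sfp with the accession as filed and its product quenches rhodamine fluorescence; potency is the fitted concentration of half-maximal effect; 0% = enzyme reaction without inhibitor and -100% = no enzyme wells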
#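 With Hepes-Na pH 7.6 buffer containing 10 mM MgCl2, Sfp (15 nM) modified BHQ-2-YbbR (12.5 uM) using rhodamine-CoA (5 uM). Two reads 30 minutes apart at 525/598 nm yielded each well's rate.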
# PLK1 PBD block: blocks phosphopeptide binding to human PLK1 polo-box domain. 360,000 compounds, 2.8% hits. P53350. Plk1 PBD binding of FITC phosphopeptide, fluorescence polarization. Potency, µM, inactives show max response, negative = inhibition, most hits filed as inhibitors. AID 720504; note: potency is the fitted concentration of half-maximal effect; series mostly up to about 57 µM; nearly all actives have a fitted effect of over 65% in size
# Target sequence (P53350 whole entry, looked up, the tested form may be a part): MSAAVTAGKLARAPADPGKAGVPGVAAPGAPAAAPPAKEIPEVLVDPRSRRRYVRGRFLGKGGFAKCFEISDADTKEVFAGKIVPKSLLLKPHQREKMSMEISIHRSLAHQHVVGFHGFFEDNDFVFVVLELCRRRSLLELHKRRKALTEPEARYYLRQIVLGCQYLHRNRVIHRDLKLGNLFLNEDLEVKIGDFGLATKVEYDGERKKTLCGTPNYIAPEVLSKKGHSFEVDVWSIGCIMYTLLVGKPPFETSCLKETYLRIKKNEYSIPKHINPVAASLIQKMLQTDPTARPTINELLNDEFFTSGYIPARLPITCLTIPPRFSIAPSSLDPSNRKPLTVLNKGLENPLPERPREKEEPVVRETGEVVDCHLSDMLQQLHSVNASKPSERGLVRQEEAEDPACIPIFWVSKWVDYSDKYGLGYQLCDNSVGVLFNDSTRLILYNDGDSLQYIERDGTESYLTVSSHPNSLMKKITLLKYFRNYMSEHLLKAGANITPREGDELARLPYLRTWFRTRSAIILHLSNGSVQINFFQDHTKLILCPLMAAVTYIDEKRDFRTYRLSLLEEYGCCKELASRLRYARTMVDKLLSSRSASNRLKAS
# VDR inhibitor: vitamin D3 receptor (human) inhibition. 400,000 compounds, 0.93% hits. VDR-SRC2-3 peptide fluorescence polarization, 2 h. Potency, µM, for inactives: max response, negative = inhibition, actives largely listed as inhibitors; note: potency is the fitted concentration of half-maximal effect
#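 Signal is fluorescence polarization, reporting how far test compounds block the interaction of VDR with the SRC2-3 coregulator peptide after a 2 h room-temperature incubation.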
# Mm-Cpn inhibitor: inhibitors of Methanococcus maripaludis chaperonin TRiC (MmCpn); 330,000 compounds, 0.031% hits; Potency, µM (highest dose often 76.9 µM), without a hit: top-dose activity, negative = inhibition, most hits filed as inhibitors; purified Mm-Cpn ATPase, ADP Transcreener TR-FRET; note: potency is the fitted concentration of half-maximal effect; nearly all actives have a fitted effect of over 80% in size
#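 ATP (10 uM final) was added to archaeal chaperonin (25 nM final) after 10 min exposure to test compound at 37°C; after 30 min further incubation, ADP was detected by competitive TR-FRET.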
# G9a block: G9a (human) methyltransferase inhibition; Q96KQ7; AID 504332; G9a H3K9 monomethylation, AlphaScreen, 2 h; Potency, µM (highest dose often 102 µM), for inactives: at the highest dose activity, negative = inhibition, actives largely listed as inhibitors; 350,000 compounds, 8.8% hits; note: potency is the fitted concentration of half-maximal effect; nearly all actives have a fitted effect of over 75% in size
#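 Using a bead-based AlphaScreen, monomethylated H3K9 product from 2 h room-temperature reactions (G9a 20 nM, peptide 500 nM, SAM 20 uM) was detected with 0.5 ug/mL rabbit anti-H3K9me1 antibody.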
# * hit, by the source's call; ? = inconclusive; · = no result given; ! = a repeat was not active; [ ] = another dose, or the depositor's remark. In the library only some 10% were active in any assay of this set; here they are far more common. Unless noted, calls come from the whole dose curve; as a rule, active = well fitted curve in the direction sought with a large enough effect; inconclusive = small, poorly fitted or top-dose-only effect, or another doubt; inactive = no such curve, though single readings can be large; an effect the other way counts as inactive or inconclusive. Unless noted, % is set by controls: 0 for no effect and ±100 for the full control effect.
SMILES,CCT chaperon mod,Sfp inh,PLK1 PBD block,VDR inhibitor,Mm-Cpn inhibitor,G9a block
COc1ccccc1C(=O)Nc1ccc(-c2cc(C(F)(F)F)nn2-c2ccccc2)cc1,·,·,·,7%,·,3%[59 µM]
CS(=O)(=O)c1ccc2nc(NC(=O)c3ccccc3Br)sc2c1,2,0%,-24%,-23%,0%,50µM*
O=C(CCCn1c(=O)c2cccn2c2ccccc21)Nc1cccc(Cl)c1,·,·,·,8%,·,-45%[59 µM]
CCN(CC)C(=O)CSc1nc2cc3c(cc2c(=O)n1Cc1ccc(C(=O)NCCc2ccc(OC)c(OC)c2)cc1)OCO3,·,·,·,7%,·,-6%[59 µM]
Cc1ccccc1Cn1nnc2sc3c(c2c1=O)CCCC3,·,·,·,-3%,·,111%[59 µM]
CCCCCCOc1ccc(/C(C)=N/NC2=NCCN2)cc1,1,56µM*,3%,-7%,-1%,·
CCC1=Nc2cc(C(=O)NCCN3CCCC3)ccc2Sc2ccccc21,-1,-5%,-2%,-4%,-1%,45µM*
Cc1cc(C)c(S(=O)(=O)NCC2CCC(C(=O)NCCCN3CCC(C)CC3)CC2)c(C)c1 (configuration not stated),-1,-3%,24µM*,?,5%,-2%[59 µM]
O=C(O)[C@H](Cc1ccccc1)NC(=O)N1CCOCC1,-1,9%,-2%,30%,0%,50µM*
Cn1cccc1/C=C1\SC(=S)N(NC(=O)c2ccccc2O)C1=O,-2,?,26%,-6%,-4%,5µM*
CSCC[C@H](NC(=O)[C@H](CC(C)C)NC(=O)CNC(=O)[C@H](Cc1ccccc1)N(C)C(=O)[C@H](Cc1ccccc1)NC(=O)[C@H](CC(=O)O)NC(=O)[C@@H](N)CC(=O)O)C(N)=O,·,20%,·,7%,·,·
CCC(C)NC(=O)CSc1nc2cc3c(cc2c(=O)n1CCCCCC(=O)NCc1ccc(OC)cc1)OCO3 (configuration not stated),·,·,·,13%,·,4%[59 µM]
Cc1cccc(C)c1NC(=O)Cn1c(=O)cc(C)c2c(C)nn(-c3cccc(Cl)c3C)c21,·,·,·,9%,·,7%[59 µM]
COc1ccc(C(=O)N/C(=C\c2ccc([N+](=O)[O-])cc2)C(=O)NC(CCSC)C(=O)O)cc1 (configuration not stated),1,-21%,-4%,-12%,-5%,50µM*
COc1cc(CCC(=O)Nc2cccc(C(F)(F)F)c2)cc(OC)c1OC,-1,10%,-10%,-11%,0%,45µM*
CN(C)c1ccc(NC(=S)c2ccc3ccccc3n2)cc1,0,7.1µM*,1.1µM*,?,0%,2µM*
COCc1cc(CN2CCCC(C(=O)Nc3ccc(-c4ccco4)cc3)C2)ccc1OC (configuration not stated),0,50µM*,-10%,-14%,-7%,8.9µM*
CCOc1cc(/C=C2\C(=N)N3N=C(S(=O)(=O)CC)SC3=NC2=O)ccc1OC(=O)c1ccco1,0,?,?,10%,2%,45µM*
O=C(COC(=O)C1(c2ccc(F)cc2)CCCC1)NCc1ccco1,-3,56µM*,-13%,0%,-1%,?
Cc1ccc(C)c(S(=O)(=O)N2CCC3(CC2)OCCO3)c1,2,11%,-6%,-22%,-3%,37%
CCC(CC)C(=O)Nc1cc(-c2cccc(C)c2)nn1-c1ccccc1,·,·,·,10%,·,12%[59 µM]
CCN(CC)C(=O)Cn1c(=O)n(CCCCCC(=O)NCc2ccccc2Cl)c(=O)c2sccc21,·,·,·,-2%,·,-21%[59 µM]
O=C(Cn1c(=O)oc2ccccc21)Nc1n[nH]c(=S)s1,-1,32µM*,?,?,1%,1.3µM*
COc1ccc(C2C(C(=O)N3CCOCC3)CCC(=O)N2c2ccc(OC)cc2)cc1 (configuration not stated),-3,4%,-3%,4%,1%,-1%[12.7 µM]
C[C@H](Cc1nc2c(cnn2-c2ccccc2Cl)c(=O)[nH]1)C(F)(F)F,·,-21%,·,?,·,·
SMILES,CCT chaperon mod,Sfp inh,PLK1 PBD block,VDR inhibitor,Mm-Cpn inhibitor,G9a block
Cc1c(C#N)c(O)n(CCO)c(=O)c1N=Nc1ccc2c(c1)COC2=O,-3,12%,-7%,-8%,0%,50µM*
CCCc1c(C(=O)NNc2cccc(Cl)c2)cnn1-c1ccccc1,-1,4%,-12%,?,0%,35µM*
Cc1cc(C)nc(Nc2ccc(N3CCOCC3)cc2)n1,-2,-29%,0%,-2%,-3%,50µM*
CCOc1ccc(NC(=O)CCN2CCN(S(=O)(=O)c3ccc(Cl)cc3)CC2)cc1,-8,16%,-8%,-4%,2%,6%
CC(C)(C)[C@@H]1CCC(=O)N(CC[C@H](Sc2ccccc2)c2ccccc2)CC1,2,-30%,-14%,-12%,-2%,·
CCCN(CCC)CCNC(=O)CN1C(=O)COc2ccc(S(=O)(=O)N3CCC(C)CC3)cc21,·,·,·,-20%,·,?
O=C(NCc1ccc(Cl)cc1)c1ccc2nc[nH]c2c1,-2,3%,30µM*,?,1%,?
Cn1c(=O)c(C(=O)COC(=O)c2cc(C3CC3)nc3ccccc23)c(N)n(Cc2ccccc2)c1=O,0,20%,-3%,-9%,-14%,79µM*
CSc1nc(-c2ccc(Cl)cc2Cl)[nH]c(=O)c1C#N,2,33%,?,-24%,-2%,19%[59 µM]
CCC(=O)Nc1cccc(-c2csc(-c3ccccc3)n2)c1,0,-8%,2%,3%,-9%,-10%[2.33 µM]
COC(=O)c1c(NC(=O)C2CCCCC2C(=O)O)sc2c1CCCCC2 (configuration not stated),-1,1%,24µM*,-15%,-5%,32µM*
COCCN1Cc2cccc(C(=O)Nc3ccc(C)cc3C)c2C1=O,·,·,·,4%,·,9%[59 µM]
O=[N+]([O-])c1ccc(O)c(C=Nc2cccc3ccccc23)c1,0,7%,-10%,23%,-14%,50µM*
COc1ccc(CNC(=O)C2CCN(S(=O)(=O)c3c(C)noc3/C=C/c3ccccc3F)CC2)cc1,·,·,·,-2%,·,22%[59 µM]
CC(C)c1ccc(NC2CCCN(C(=O)c3cccnc3)C2)cc1 (configuration not stated),-1,-2%,-12%,15%,-3%,79µM*
